# Compound activity as filed in PubChem BioAssay.
# SMARCA2 act: activators of SMARCA2 function | activation, % at 9.1 µM | 370,000 compounds, 1% hits | MG213 cells, MMTV-luciferase reporter, dexamethasone, overnight | AID 652017; in the data active = activation above about 7.8%;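 note: 0% = vehicle wells and 100% = reference activator wells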
# PG9 Ab binder: small molecules binding HIV-1 gp120 antibody PG9; 360,000 compounds, 0.43% hits; AID 624416; inhibition, % at 6.7 µM; TR-FRET gp120-PG9 antibody binding; in the data active = inhibition above about 8.5%
# FXN GAA850 act: activators of GAA850 frataxin (FXN) promoter. HEK293 lucGAA850 FXN promoter luciferase reporter, 24 h; percent of 10 µM SAHA response. activation, % at 6 µM. 360,000 compounds, 0.56% hits;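 active = activation above the average of all compounds screened plus 3 SD, cutoff fixed separately per campaign, cut at about 7.5% in these data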;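 note: 0% = DMSO wells and 100% = 10 µM SAHA wells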
# HSP90 refold inh: inhibitors of HSP90 luciferase refolding in rabbit reticulocyte lysate; luciferase refolding luminescence, 3 h; inhibition, % at 5.6 µM; 290,000 compounds, 0.91% hits; AID 1789;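 active = inhibition above the screen-wide mean plus 3 SD, computed separately per campaign, cut at about 16% in these data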;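 note: 0% = DMSO wells and 100% = 60 µM geldanamycin wells; inhibitors lower the luminescence because luciferase stays unfolded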
# AI-2 QS modul: modulates the Vibrio harveyi AI-2 quorum sensing system | Vibrio harveyi JMH597 AI-2 luminescence/OD600 ratio, 9 h; hits give low values; strain lacks LuxN and CqsS sensors; 0 = neutral-control median | activity change, % at 7.5 µM | AID 2094 | 300,000 compounds, 0.4% hits; in the data active = activity change below about -75%, passing the limit was not always enough; inconclusive = no clear call, values can overlap the other calls;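 note: luminescence divided by OD600 gain over 9 h not by final OD600 alone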
# HSF1 inh: HSF1 inhibition | NIH3T3-HGL HSE-luciferase, MG132-induced, luminescence 8 h; hits give low values | activity change, negative = inhibition, % at 7.5 µM (by protocol) | 300,000 compounds, 0.77% hits | AID 2098;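 active = more than half of replicate wells show activity change below -50%, luminescence cut by over half; inconclusive = some wells, but at most half, below -50%; inactive = no replicate well below -50%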;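 note: luciferase reports HSF-1 transcriptional activity via heat shock element; 0% = median of DMSO wells and -100% = zero luminescence signal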
# JMH597 growth: retest: inhibitors of Vibrio harveyi JMH597 growth. shares compounds with AI-2 QS modul. OD600 absorbance, 9 h; lacks LuxN and CqsS sensors. growth inhibition, % at 7.5 µM. 750 compounds, 1% hits. AID 2726;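 active = every replicate shows growth inhibition above 50%; inconclusive = at least half, but not all, replicates pass that cutoff; inactive = fewer than half of replicates pass it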
# BB721 lum counter: retest counter-screen: lowers luminescence of constitutive-QS Vibrio harveyi BB721; 9 h; shares compounds with AI-2 QS modul; inhibition, % at 7.5 µM; 750 compounds, 95% hits;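 active = inhibition above about 80% in every replicate, not just on average, limit read from the data; inconclusive = at least half of replicates past the limit, but not all; inactive = fewer than half of replicates past the limit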
# BB721 growth: retest: inhibitors of Vibrio harveyi BB721 growth; 750 compounds, 3% hits; AID 2728; OD600 absorbance, 9 h; shares compounds with AI-2 QS modul; growth inhibition, % at 7.5 µM;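 active = every replicate shows growth inhibition above 50%; inconclusive = at least half but not all replicates above 50% inhibition; inactive = under half of replicates above 50% inhibition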
# AI-2 QS JMH597: Vibrio harveyi AI-2 signaling luminescence modulation – JMH597 strain, confirmation; shares compounds with AI-2 QS modul; Vibrio harveyi JMH597 AI-2 quorum sensing luminescence, 9 h; luxN and CqsS knockout, AI-2 only; inhibition, % at 7.5 µM; 750 compounds, 97% hits;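 active = every replicate shows more than 75% inhibition of signal versus neutral control wells; inconclusive = half to three quarters of replicates exceed 75% inhibition; inactive = fewer than half of replicates exceed 75% inhibition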
# Numbers without * were called inactive; ? = inconclusive; / = no result shown. Hits are enriched below; roughly 3.4% of the tested compounds scored in any of these assays.
SMILES,SMARCA2 act,PG9 Ab binder,FXN GAA850 act,HSP90 refold inh,AI-2 QS modul,HSF1 inh,JMH597 growth,BB721 lum counter,BB721 growth,AI-2 QS JMH597
Cc1ccccc1NCCC(=O)Nc1ccc(F)cc1,-1,-2,1,-3,-87*,1,18,95*,15,97*
COc1ccc(/C=C/C(=O)Oc2cc(O)cc(O)c2)cc1,2,-3,0,5,-95*,9,-8,98*,-20,99*
Cc1ccc(S(=O)(=O)N/N=C\C=C\c2ccccc2)cc1,0,-4,-1,-3,-98*,4,51,100*,25,100*
c1ccc(OCc2nnc(-c3ccccc3)o2)cc1,5,1,5,-8,-88*,5,14,97*,27,97*
O=C(COC(=O)c1ccc(Br)o1)Nc1nc2ccccc2s1,-1,-2,1,2,?,-4,16,93*,24,95*
COC(=O)[C@]12C[C@H](CC(=O)N3CCSCC3)C(=O)N(CCC3=CCCCC3)C1=C[C@H](C1CCCC1)O[C@@H]2C,-1,/,/,/,/,/,/,/,/,/
Cc1cccc(OCC(=O)O/N=C(\N)c2ccccn2)c1,7,0,5,0,-91*,27,-1,93*,0,96*
CCOC(=O)C1CSCCS(=O)(=O)N1Cc1cccc(F)c1 (stereo not drawn),-4,1,/,/,/,/,/,/,/,/
COc1cccc(CNC(=O)[C@H]2CCCN2C(=O)[C@H]2CCCN2C(=O)N2CCCCC2)c1,-1,-1,/,/,/,/,/,/,/,/
COc1ccc(CNC(=O)NC2CCCCC2)cc1,1,0,2,-3,-87*,9,12,92*,13,95*
Clc1cccc(CSc2nnc(-c3c[nH]c4ccccc34)o2)c1,6,1,-2,0,-88*,6,22,93*,22,95*
Nc1nc(SCC(=O)c2ccc(Oc3ccccc3)cc2)n[nH]1,1,1,1,0,-94*,5,15,97*,-86,98*
Cc1ccsc1/C=N/NC(=O)CNC(=O)c1ccccc1,1,2,1,-2,?,1,-9,93*,-1,95*
NS(=O)(=O)c1ccc(NC(=O)CN2C(=O)c3ccccc3C2=O)cc1,-1,1,-1,0,-84*,2,24,93*,12,96*
COC(=O)Cn1c(C(=O)N2CCCC2)cc2c1C[C@H]1CN(C(=O)c3ccccc3)[C@@](Cc3ccc(OC)cc3)(C(=O)OC)[C@@H]21,-1,0,/,/,/,/,/,/,/,/
COC(=O)[C@H](CC(C)C)N(CCCc1cn(CC2CCCCC2)nn1)S(=O)(=O)c1ccc(F)cc1Br,-4,/,/,/,/,/,/,/,/,/
Cc1ccc(CNc2oc(-c3ccco3)nc2C#N)cc1,0,-2,0,0,-86*,13,20,95*,7,98*
COC(=O)[C@@]12C[C@@H](CC(=O)N3CCOCC3)C(=O)N(Cc3ccc4c(c3)OCO4)C1=CCC(C)(C)C2,3,0,/,/,/,/,/,/,/,/
CCCCN1CCN(C(=O)c2cn(C(C)c3ccccc3)nn2)CC1 (stereo not drawn),-4,/,/,/,/,/,/,/,/,/
CCCCCCOc1ccc(-c2ccc(C#N)cn2)cc1,-4,1,0,2,-5,-1,/,/,/,/
CC1(C)C(=O)Nc2ccccc2N1C(=O)COC(=O)CCSc1ccccc1,1,0,4,-1,-85*,3,7,92*,-29,95*
O=C(CNC(=O)c1cccc(Br)c1)N/N=C/c1cccs1,-1,-1,3,0,-83*,0,-30,91*,-18,91*
COc1cccc(/C=C/C(=O)NCc2ccc3c(c2)OCO3)c1,-3,0,2,-2,-86*,-85*,1,95*,1,96*
CN(C)S(=O)(=O)c1ccc(NC(=O)COc2ncnc3c2cnn3-c2ccccc2)cc1,-4,1,3,-1,?,0,18,91*,16,95*
O=S1(=O)N[C@H](Cc2ccccc2)COc2cc(N3CCCC3)ccc21,0,/,/,/,/,/,/,/,/,/
SMILES,SMARCA2 act,PG9 Ab binder,FXN GAA850 act,HSP90 refold inh,AI-2 QS modul,HSF1 inh,JMH597 growth,BB721 lum counter,BB721 growth,AI-2 QS JMH597
COCc1cc(N2CCN(C(=O)OC(C)(C)C)C[C@H]2C)ccc1N1CCN(Cc2ccccc2)[C@@H](C)C1,-4,-2,/,/,/,/,/,/,/,/
CCC(C)(C)C(=O)N1CCC(C(=O)NC2CCCc3ccccc32)CC1 (stereo not drawn),3,/,/,/,/,/,/,/,/,/
CCNC(=O)C1(C)CCCN(CCOc2ccc(OC)cc2)C1 (stereo not drawn),2,1,-1,/,/,/,/,/,/,/
CCc1nnc(NC(=O)CN2C(=O)c3ccccc3C2=O)s1,-1,-2,3,1,?,-16,/,/,/,/
Cc1cc(C(=O)NN=Cc2cccc(O)c2)n[nH]1,-3,/,/,/,/,/,/,/,/,/
O=C(NCc1ccc2c(c1)OCO2)Nc1ccc2nsnc2c1,-1,-3,0,4,-85*,-1,79*,97*,3,99*
CCc1ccc(CN(C)C(=O)c2cc(COc3cccc(C(F)(F)F)c3)on2)nc1,-2,1,2,-1,-83*,4,?,92*,?,95*
ON=Cc1ccnc2ccccc12,-5,1,-1,/,/,/,/,/,/,/
O=C(NCCCc1ccccc1)OC1CC2CC1[C@H]1CCCCN1C2 (stereo partly drawn),-1,/,/,/,/,/,/,/,/,/
O=C1NC(=S)S/C1=C/c1ccc(N2CCOCC2)o1,/,/,-2,0,-4,7,/,/,/,/
O=C(c1ccc(Cl)cc1)N1CCC(Oc2cccnc2)CC1,-1,/,/,/,/,/,/,/,/,/
O=C(NCc1ccccc1F)C(c1ccccc1)c1ccccc1,0,-2,-1,1,16,-1,/,/,/,/
Cc1nc2ccccc2cc1OCc1ccccc1,-4,1,-1,4,-81*,14,24,93*,?,96*
COc1cccc(CNC(=O)[C@H]2CCCN2C(=O)[C@H]2CCCN2S(=O)(=O)c2cccc(C)c2)c1,0,0,/,/,/,/,/,/,/,/
O=C(Nc1ccc(Oc2ccc3ccccc3c2)cc1)c1ccco1,-6,-2,0,7,-96*,0,31,99*,102*,99*
